PLCg1 inh – PLC-gamma1 enzyme inhibitors, primary screen, biochemical, fluorescence, purified enzyme; inhibition, % at 12.2 µM; fluorogenic substrate; AID 720700, 2013; 0.84% of 370,000 active; 1-phosphatidylinositol 4,5-bisphosphate phosphodiesterase gamma-1 (Homo sapiens), P19174; in the data active means inhibition above about 9.5%
proKLK7 act – proKLK7 zymogen activators, primary screen, biochemical, fluorescence intensity; purified proKLK7, EDANS-DABCYL substrate fluorescence; 100% is mature enzyme control, 0% vehicle; 0.9% of 370,000 active; activation, % at 7 µM;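 active means activation above the mean of all tested compounds plus 3 SD, computed per campaign excluding outliers beyond control limits, cut at about 13% in these data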
Target sequence (P49862 whole entry, looked up): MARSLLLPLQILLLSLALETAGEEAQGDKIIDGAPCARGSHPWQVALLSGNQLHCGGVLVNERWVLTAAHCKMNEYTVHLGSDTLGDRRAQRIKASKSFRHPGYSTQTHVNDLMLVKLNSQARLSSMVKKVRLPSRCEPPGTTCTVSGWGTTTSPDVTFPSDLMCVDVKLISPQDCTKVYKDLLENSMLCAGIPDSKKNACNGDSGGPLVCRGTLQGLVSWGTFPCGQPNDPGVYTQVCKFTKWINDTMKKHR
ADAM17 inh – ADAM17 inhibitors, primary screen, biochemical, QFRET; inhibition, % at 6.95 µM; recombinant ADAM17, EDANS/DABCYL FRET peptide cleavage; AID 720648, 2013; 0.83% of 370,000 active;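 active means inhibition above the mean of compounds lying between control limits plus 3 SD, set per campaign, cut at about 8.5% in these data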
ADAM10 inh – human ADAM10 inhibitors, primary screen, biochemical, QFRET, HTS | Disintegrin and metalloproteinase domain-containing protein 10 (Homo sapiens), O14672 | recombinant ADAM10, EDANS/DABCYL FRET peptide cleavage, 3 h | inhibition, % at 7 µM | 0.62% of 370,000 active;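 active means inhibition above a per-campaign cutoff equal to the mean of compounds falling between control-based bounds plus 3 SD, cut at about 20% in these data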
PLC-beta3 inh – human PLC-beta3 inhibitors, primary screen, biochemical, fluorescence. 1-phosphatidylinositol 4,5-bisphosphate phosphodiesterase beta-3 (Homo sapiens), Q01970. inhibition, % at 12.2 µM. AID 720704, 2013. Purified PLC-beta3, fluorogenic substrate. 0.18% of 370,000 active
PLCg1 ctr – PLC-gamma1 enzyme inhibitors, counter-screen for PLC-beta3 inhibitor project, biochemical, fluorescence; AID 743258, 2014; shares compounds with PLCg1 inh; 3.1% of 3,300 active; inhibition, % at 12.3 µM; purified PLC-gamma1, fluorogenic substrate; in the data active means inhibition above about 9.5%
PLCbeta3 conf – PLC-beta3 inhibitor confirmation, biochemical, fluorescence, purified enzyme | inhibition, % at 12.3 µM | shares compounds with PLCg1 inh | 1% of 3,300 active | fluorogenic substrate fluorescence
Large screens that a line does not name were inactive (follow-up assays come after a bar, where shown). Most compounds without a hit are left out; they make up all but 2.9% or so of the library. Unless noted, no stated cut-off is given here; in the data, active means inhibition above about 11%; inactive means the rest.

CCOC(=O)C1(C)CCN1C(=O)c1ccc(C)cc1 (stereo not drawn)	PLCg1 inh 9.8, PLC-beta3 inh 16 | PLCg1 ctr inactive | PLCbeta3 conf inactive
CCc1ccc(OCCOCC(O)CN(CCO)CCO)cc1 (stereo not drawn)	PLC-beta3 inh 11 | PLCg1 ctr inactive | PLCbeta3 conf inactive
COCCCNc1nc(N)c([N+](=O)[O-])c(NCc2ccccc2)n1	PLCg1 inh 10 | PLCg1 ctr inactive | PLCbeta3 conf inactive
Cc1ccccc1NC(=O)CSc1nc(N)c(C#N)c(-c2cccs2)c1C#N	none
Cc1cc(C)c(C#N)c(OCC2CCCO2)n1 (stereo not drawn)	PLC-beta3 inh 11 | PLCg1 ctr inactive | PLCbeta3 conf inactive
O=C(O)CCC(=O)CCC(=O)c1ccc(Cl)cc1	PLCg1 inh 11 | PLCg1 ctr inactive | PLCbeta3 conf inactive
COc1ccc2nc(NC(=O)C3CCCN(S(=O)(=O)c4cccc5nonc45)C3)sc2c1 (stereo not drawn)	PLCg1 inh 10 | PLCg1 ctr inactive | PLCbeta3 conf inactive
c1ccc([C@H]2CNCCN2CCc2cccc3ccccc23)cc1	PLCg1 inh 12 | PLCg1 ctr inactive | PLCbeta3 conf inactive
COc1ccccc1CCC(=O)Nc1cccc(S(=O)(=O)N2CCOCC2)c1	none
O[C@H](COc1cccc(Cl)c1)CN1CCC(C(O)(c2ccccc2)c2ccccc2)CC1	none
CNC(=S)N/N=C(\C)c1ccc2c(c1)OCCO2	PLCg1 inh 15 | PLCg1 ctr inactive | PLCbeta3 conf inactive
CCCCNC(=O)C1CC(=O)N(C2CCCC2)C1 (stereo not drawn)	PLCg1 inh 12 | PLCg1 ctr inactive | PLCbeta3 conf inactive
COc1cc(C(c2c(O)nc(SC)[nH]c2=O)c2c(O)nc(SC)[nH]c2=O)cc(OC)c1OC	none
O=C1OC[C@H]2CCCC[C@@H](CO)ON12	PLCg1 inh 9.6 | PLCg1 ctr inactive | PLCbeta3 conf inactive
CCOC(=O)N1C(=O)C[C@](Sc2ccc(OC)cc2)(C(=O)N2CCN(c3ncccn3)CC2)[C@H]1c1ccc(OC)cc1	none
Nn1cnnc1N/N=C/c1ccc(F)cc1	PLCg1 inh 16 | PLCg1 ctr inactive | PLCbeta3 conf inactive
Clc1cc(Cl)c2nc(N3CCCC3)sc2c1	PLCg1 inh 12.1 | PLCg1 ctr inactive | PLCbeta3 conf inactive
COC(=O)c1cccc(NC(=O)C(C)N2C(=O)c3ccccc3C2=O)c1 (stereo not drawn)	PLCg1 inh 10 | PLCg1 ctr inactive | PLCbeta3 conf inactive
CSc1cnc2c(N)nc(N(C)C)nc2n1	none
CN1CCN(C(=S)Nc2ccc(Cl)cc2Cl)CC1	PLCg1 inh 10 | PLCg1 ctr inactive | PLCbeta3 conf inactive
COC(=O)[C@]12CCCCC=C1N(CCc1ccc(OC)c(OC)c1)C(=O)[C@H](CC(=O)NCCc1ccccc1OC)C2	none
OC(c1ccc(Cl)c(F)c1)c1ncc(-c2ccccc2C(F)(F)F)[nH]1 (stereo not drawn)	none
S=C(NCCCc1cnc[nH]1)NCCCN(Cc1ccc(Cl)cc1)c1ccc(Br)cn1	PLCg1 inh 11 | PLCg1 ctr inactive | PLCbeta3 conf inactive
Nc1c(C(=O)NCc2ccccc2)c2nc3ccccc3nc2n1CCCN1CCOCC1	none
O=C(O)C1=CCC(c2ccc(Cl)c(Cl)c2)N(S(=O)(=O)c2ccc(F)cc2)C1c1cccc(F)c1 (stereo not drawn)	none
CCC(C)N1CC23C=CC(O2)C(C(=O)OCc2ccccc2)C3C1=O (stereo not drawn)	PLC-beta3 inh 14 | PLCg1 ctr inactive | PLCbeta3 conf inactive
CCN(CC)C(=O)CC[C@H]1CC[C@]2(CCCN(Cc3ccc(OC)cc3)C2)O1	none
O=C(CN1C(=O)NC2(CCCc3ccccc32)C1=O)NCc1cccs1 (stereo not drawn)	none
Cc1ccc(-n2ncc(C(=O)Nc3ccc(Cl)cc3)c2C2CCNCC2)cc1C	PLCg1 inh 9.6 | PLCg1 ctr inactive | PLCbeta3 conf inactive
Cc1cc(=O)[nH]c(N2CCCC2)n1	PLCg1 inh 11.6 | PLCg1 ctr inactive | PLCbeta3 conf inactive
O=C(c1ccco1)N1CCN(Cc2cc(=O)c(OCc3ccc([N+](=O)[O-])cc3)co2)CC1	PLCg1 inh 11 | PLCg1 ctr inactive | PLCbeta3 conf inactive
COc1c2ccoc2c(OC[C@@H](OC(C)=O)C(C)(C)O)c2oc(=O)ccc12	none
CCC(CC)NC(=O)O[C@H]1CC[C@@]23CCCN2C(=O)CCC[C@H]3C1	none (no result: proKLK7 act)
CC1(C(=O)NS(=O)(=O)c2cccs2)CCN1C(=O)C1(c2ccc(Cl)cc2)CC1 (stereo not drawn)	none
OC[C@@H]1CN(Cc2ccccc2)C[C@H](n2cnc3c(Nc4ccccc4)ncnc32)O1	none
CC(=O)c1c(C)oc2ccc(N(C(=O)c3ccncc3)S(=O)(=O)c3ccccc3)cc12	none
Oc1ccc2ccccc2c1CN1CCOCC1	none
COc1ccc(CN2C[C@@H](CO)O[C@@H](n3cnc4c(N5CCN(c6ccccc6)CC5)ncnc43)C2)cc1	none
CCCC[C@@H]1C(=O)N2N=Cc3cc4ccccc4cc3[C@H]2N2N=Cc3cc4ccccc4cc3[C@@H]12	none
C=CCNc1nc2c(c(=O)[nH]c(=O)n2C)n1CCOc1ccccc1	none
CC1(C(=O)NC2CCCCCCC2)CCC(=O)N1Cc1ccco1 (stereo not drawn)	PLCg1 inh 9.8 | PLCg1 ctr inactive | PLCbeta3 conf inactive
C#CCOCCOCCOCCNc1nc(N2CCN(C(=O)[C@H]([C@@H](C)O)n3cc(CCCCN)nn3)CC2)nc(N2CCN(C(=O)[C@H](Cc3ccc(O)cc3)n3cc(CCO)nn3)CC2)n1	none
CC(C)(C)NC(=O)c1cccc2c1OC(C)(C)C2	PLCg1 inh 15.9 | PLCg1 ctr inactive | PLCbeta3 conf inactive
COc1cc(/C=N/NC(=O)c2cccnc2)ccc1OCC(=O)Nc1ccccc1Cl	none
CN(C)/C=C1/N=C(c2ccccc2)OC1=O	PLCg1 inh 10.1 | PLCg1 ctr inactive | PLCbeta3 conf inactive
Cc1ccccc1OCCCc1c(C)n[nH]c1C	PLCg1 inh 9.8 | PLCg1 ctr inactive | PLCbeta3 conf inactive
Cc1c(NC(=O)C(C)OC(=O)COc2cccc3c2OC(C)(C)C3)c(=O)n(-c2ccccc2)n1C (stereo not drawn)	PLC-beta3 inh 11 | PLCg1 ctr inactive | PLCbeta3 conf inactive
COC(=O)[C@]12C[C@H](CC(=O)N3CCN(C(=O)C4CC4)CC3)C(=O)N(CCC3=CCCCC3)C1=C[C@H](C1CCCC1)O[C@@H]2C	none
COc1ccc(C(=O)COC(=O)[C@H](C)Nc2ccc(C(F)(F)F)cc2[N+](=O)[O-])cc1	PLCg1 inh 11 | PLCg1 ctr inactive | PLCbeta3 conf inactive
